# G9a block = qHTS Assay for Inhibitors of Histone Lysine Methyltransferase G9a; Histone-lysine N-methyltransferase EHMT2 (Homo sapiens), Q96KQ7; G9a H3K9 monomethylation, AlphaScreen, 2 h; Potency, µM (highest dose often 102 µM), for inactives: at the highest dose activity, negative = inhibition, actives largely listed as inhibitors; hit rate 8.8% among 350,000; AID 504332, 2011; also: % is scaled to controls: 0 for no effect and ±100 for the full control effect; nearly all actives have a fitted effect of over 75% in size
#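 AlphaScreen read-out: biotin-H3K9 peptide (500 nM) methylation by 20 nM enzyme with 20 uM SAM, 2 h at room temperature after 15 min compound preincubation; anti-monomethyl H3K9 antibody plus donor/acceptor beads, 10 min dark.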
# BAZ2B inh = qHTS Assay for Inhibitors of BAZ2B. hit rate 4.4% among 360,000. AlphaScreen BAZ2B-H3K14Ac peptide displacement. Bromodomain adjacent to zinc finger domain protein 2B (Homo sapiens), Q9UIF8. Potency, µM (highest dose often 114 µM), for the others: top-dose activity change, negative = inhibition, hits mostly inhibitors; also: % is scaled to controls: 0 for no effect and ±100 for the full control effect; nearly all actives have a fitted effect of over 60% in size
#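 AlphaScreen displacement of biotin-H3(5-23)K14Ac peptide (50 nM final) from BAZ2B (50 nM final) in PBS pH 7.4, 0.01% Tween-20; complex preformed 30 min RT, then compounds (top 110 uM) 30 min RT, beads 20 min dark.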
# TDP1 block = qHTS Assay for Inhibitors of Tyrosyl-DNA Phosphodiesterase (TDP1) | Potency, µM (top dose mostly 130 µM), without a hit: at the top dose activity change, negative = inhibition, hits mostly inhibitors | Tyrosyl-DNA phosphodiesterase 1 (Homo sapiens), Q9NUW8 | recombinant TDP1, AlphaScreen DNA substrate cleavage | hit rate 0.28% among 350,000; also: % is scaled to controls: 0 for no effect and ±100 for the full control effect; nearly all actives have a fitted effect of over 40% in size
#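 Recombinant human Tdp1 (E. coli-expressed, 1 nM final) preincubated with compounds 15 min at room temperature, then 5'-biotin/3'-phosphotyrosine-FITC DNA substrate (15 nM final) added for 5 min. AlphaScreen beads (10 ug/ml final) added 10 min; cleavage lowers signal.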
# Sfp PPTase inh = qHTS Assay for Inhibitors of Bacillus subtilis Sfp phosphopantetheinyl transferase (PPTase); 4'-phosphopantetheinyl transferase ffp (Bacillus subtilis), Q9F4F7; Biochemical Sfp PPTase activity, qHTS; Potency, µM, inactives show largest response in the series, negative = inhibition, actives largely listed as inhibitors; hit rate 3.5% among 310,000; AID 1490, 2009;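 also: the enzyme is Sfp with the accession as filed and its product quenches rhodamine fluorescence; 0% = enzyme reaction without inhibitor and -100% = no enzyme wells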
#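 Buffer: 50 mM Hepes-Na pH 7.6, 10 mM MgCl2, 0.01% Nonidet P-40, 0.01% BSA. Enzyme 15 nM, pre-exposed to compound 15 min; substrates then added and fluorescence change tracked over 30 min.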
# JMJD2A Tudor inh = qHTS Assay for Inhibitors of JMJD2A-Tudor Domain. AID 504339, 2011. hit rate 4.4% among 390,000. Lysine-specific demethylase 4A (Homo sapiens), O75164. AlphaScreen JMJD2A-Tudor / H3K4me3 peptide binding. Potency, µM (titrated, usually from 114 µM), for inactives: at the highest dose activity change, negative = inhibition, actives largely listed as inhibitors; also: % is scaled to controls: 0 for no effect and ±100 for the full control effect; nearly all actives have a fitted effect of over 50% in size
# Target sequence (O75164 whole entry, looked up, the tested form may be a part): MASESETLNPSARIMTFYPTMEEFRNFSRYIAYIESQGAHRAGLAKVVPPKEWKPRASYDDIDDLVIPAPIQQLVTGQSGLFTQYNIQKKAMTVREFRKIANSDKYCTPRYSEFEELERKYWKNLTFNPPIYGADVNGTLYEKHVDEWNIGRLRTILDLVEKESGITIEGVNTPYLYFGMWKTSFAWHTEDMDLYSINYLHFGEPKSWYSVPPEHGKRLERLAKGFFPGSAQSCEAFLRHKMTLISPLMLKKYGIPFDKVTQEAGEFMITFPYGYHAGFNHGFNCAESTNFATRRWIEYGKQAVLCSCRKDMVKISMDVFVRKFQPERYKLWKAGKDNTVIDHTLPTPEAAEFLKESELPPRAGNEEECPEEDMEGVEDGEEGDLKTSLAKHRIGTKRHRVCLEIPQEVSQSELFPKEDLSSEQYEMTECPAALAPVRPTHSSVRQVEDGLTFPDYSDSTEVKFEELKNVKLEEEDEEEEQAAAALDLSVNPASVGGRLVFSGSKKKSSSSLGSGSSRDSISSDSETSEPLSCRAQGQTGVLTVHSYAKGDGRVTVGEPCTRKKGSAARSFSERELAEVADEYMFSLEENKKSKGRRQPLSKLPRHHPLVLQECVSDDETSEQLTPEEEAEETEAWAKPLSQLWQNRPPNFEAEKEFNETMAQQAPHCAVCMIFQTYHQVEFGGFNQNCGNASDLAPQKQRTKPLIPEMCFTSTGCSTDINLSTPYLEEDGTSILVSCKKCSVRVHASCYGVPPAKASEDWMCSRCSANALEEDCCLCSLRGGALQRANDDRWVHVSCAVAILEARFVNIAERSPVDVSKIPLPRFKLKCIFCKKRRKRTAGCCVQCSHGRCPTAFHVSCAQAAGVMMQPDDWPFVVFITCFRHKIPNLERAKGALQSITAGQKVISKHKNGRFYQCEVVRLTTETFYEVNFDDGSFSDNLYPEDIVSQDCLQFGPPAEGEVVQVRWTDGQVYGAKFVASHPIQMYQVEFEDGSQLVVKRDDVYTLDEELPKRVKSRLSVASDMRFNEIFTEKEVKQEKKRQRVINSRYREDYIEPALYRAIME
# HP1b binding inh = HTS for Inhibitors of HP1-beta Chromodomain Interactions with Methylated Histone Tails | Chromobox protein homolog 1 (Homo sapiens), P83916 | AlphaScreen HP1-beta / biotin-H3K9me3 peptide binding | Potency, µM (series often up to 114 µM), without a hit: at the top dose activity change, negative = inhibition, actives largely listed as inhibitors | hit rate 0.56% among 390,000 | AID 540317, 2011; also: nearly all actives have a fitted effect of over 70% in size
#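 Compound inhibition of the preformed complex between 50 nM HP1-beta and 50 nM biotinylated H3K9me3 peptide was read by AlphaScreen. Buffer was PBS pH 7.4 with 0.01% Tween-20. Incubations ran 30 min at room temperature, with 10 ug/mL donor/acceptor beads.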
# Numbers without * were called inactive; ? = inconclusive; . = no result shown; ! = a repeat was not active; [ ] = dose if it differs, or a comment. In the library only some 12% were active in any assay of this set; here they are far more common. Calls follow the shape of the dose curve; as a rule, active = well fitted curve in the direction sought with a large enough effect; inconclusive = small, poorly fitted or top-dose-only effect, or another doubt; inactive = no such curve, though single readings can be large; an effect the other way counts as inactive or inconclusive. Potency is read from the fitted curve at half-maximal effect.
SMILES,G9a block,BAZ2B inh,TDP1 block,Sfp PPTase inh,JMJD2A Tudor inh,HP1b binding inh
Brc1c(NC2=NCCN2)ccc2nccnc12,18.9µM*!,0.8%,-4.8%,-8.1%,.,.
COc1cc2c(cc1OC)[C@@H]1C(=O)c3ccc(OC)c(CC=C(C)C)c3OC1CO2 (stereo partly specified),.,.,15.6%[56.1 µM],?,.,.
COC(C)(C)C,.,.,12.1%,.,.,.
CN1C(=O)C(=Cc2cc([N+](=O)[O-])ccc2N2CCCCC2)C(=O)N(C)C1=O,3.0%[59 µM],?,2.5%,-4.9%,-11.4%,15.6%
CCS(=O)(=O)C1=NN2C(=N)/C(=C\c3ccc(OC(=O)c4ccco4)cc3)C(=O)N=C2S1,39.8µM*,?,-5.2%,?,-0.7%,33.5%
O=C(O[C@@H]1Cc2c(O)cc(O)cc2O[C@@H]1c1cc(O)c(O)c(O)c1)c1cc(O)c(O)c(O)c1,1.78µM*,8.91µM*,.,11.2µM*,.,.
CC(=O)Nc1c(I)c(C(=O)O)c(I)c(N(C)C(C)=O)c1I,?,.,.,29.2%,.,.
O=c1c(/C=N/N2CCOCC2)c(O)n(-c2ccccc2)c(=S)n1-c1ccccc1,50.1µM*,?,4.6%,-22.9%,-11.8%,10.6%
O=C(CN1CCCCC1)c1cccc(Br)c1,8.91µM*,-4.3%,2.6%,-2.5%,-4.8%,44.6%
O=C1CN=C(c2ccc(Br)cc2)c2c(sc3c2CCCC3)N1CCN1CCCCC1,?,?,2.6%,9.3%,?,-18.0%
CN(C)P(=NC(=S)c1cccn1C)(N(C)C)N(C)C,10µM*,?,6.1%,-24.3%,39.8µM*,-10.1%
O=C1NC(=O)C(CCc2ccncc2)(CCc2ccccn2)C(=O)N1c1ccc(Br)cc1 (stereo unspecified),1.6%[12.7 µM],89.1µM*,6.0%,5.4%,-10.0%,37.2%
COC(=O)c1ccc(N2C(=O)CC(N3CCC(O)(c4ccc(Br)cc4)CC3)C2=O)cc1 (stereo unspecified),11.2µM*,4.3%,2.8%,7.0%,-8.6%,49.4%
COc1cc(CC2C(=O)N(C)C(=O)N(C)C2=O)ccc1OCc1ccccc1,-22.7%[59 µM],-6.4%,-1.0%,-18.4%,-17.2%,0.6%
O=C(CF)NC(NC(=S)Nc1cccc([N+](=O)[O-])c1)C(Cl)(Cl)Cl (stereo unspecified),35.5µM*,-38.9%,4.9%,-3.0%,-28.2%,19.8%
CC(C)C1C(=O)O[C@@H]2CCN3CC=C(COC(=O)[C@](C)(O)[C@]1(C)O)[C@H]23 (stereo partly specified),.,.,12.1%,23.0%,.,.
COc1cccc(-n2c(CNC(=O)OC(C)(C)C)n[nH]c2=S)c1,28.2µM*,32.0%,7.8%,50.1µM*,10µM*,30.0%
COCCN(CCOC)C(=O)CCn1c(=O)oc2ccccc21,?,-3.9%,2.4%,-0.2%,?,16.2%
NP(=O)(Oc1ccccc1)c1ccccc1 (stereo unspecified),.,.,.,.,-20.1%,17.0%
CCC(C)n1c(O)c(C=NCCc2ccccc2)c(=O)[nH]c1=S (stereo unspecified),9.5%,-26.2%,4.1%,-9.4%,-26.8%,31.9%
CCC12C=CCN3CCC4(c5ccc(OC)cc5N(C)C4[C@@](O)(C(=O)OC)C1OC(C)=O)C32 (stereo partly specified),.,.,8.9%[56.1 µM],2.8%,.,.
CC(=O)O[C@H]1CCC2C3CCC4=CC(=O)CCC4=C3C=C[C@@]21C (stereo partly specified),44.7µM*,-6.8%,.,?,?,?
C=C(C)[C@H]1C2C(=O)O[C@H]1[C@H]1OC(=O)[C@@]34O[C@@H]3C[C@]2(O)[C@@]14C,-3.5%[59 µM],.,4.9%,15.7%,.,.
NCCCP(=O)(O)CC1CCCCC1,40.2%[59 µM],.,-3.7%,-5.0%,.,.
C=C(C)[C@@]12OC3(c4ccccc4)O[C@@H]1[C@@H]1[C@@H]4O[C@]4(CO)[C@@H](O)[C@]4(O)C(=O)C(C)=C[C@H]4[C@@]1(O3)[C@H](C)[C@H]2OC(=O)/C=C/C=C/c1ccccc1,.,.,15.4%,-0.4%,.,.
SMILES,G9a block,BAZ2B inh,TDP1 block,Sfp PPTase inh,JMJD2A Tudor inh,HP1b binding inh
CC(C)CN1CC[C@@]2(CCCN(C(=O)Oc3ccccc3)C2)C1,5.7%[12.7 µM],.,.,-3.6%,.,.
O=C1NC(=O)C2(CCCC2)C(=O)N1,.,.,.,.,-7.6%,-15.9%
Cc1ccccc1N1CCN(Cc2ccc3c(c2)OCO3)CC1,7.94µM*,?,.,-5.8%,5.62µM*,3.5%
CCOC(=O)c1sc(=NC(=O)c2ccc(C)c(C)c2)n(C)c1C,11.2%[59 µM],-4.7%,1.2%,19.2%,20µM*,-10.4%
C[N+]1(C)C2CC[C@H]1CC(OC(=O)[C@@H](CO)c1ccccc1)C2 (stereo partly specified),-3.2%[59 µM],.,6.4%,8.1%,.,.
CCOP(=O)(Cc1cc(C(C)=O)c(C)o1)OCC,8.91µM*,-14.8%,-4.1%,?,-23.2%,17.6%
CCOP(=O)(Cc1ccc(C#N)o1)OCC,?,5.2%,5.6%,8.3%,-8.7%,30.6%
O=C(NCCSc1c(-c2ccccc2)[nH]c2ccccc12)c1ccc(S(=O)(=O)N2CCOCC2)cc1,?,-13.6%,5.9%,.,-18.4%,22.5%
NCC(O)c1cc(O)c(O)cc1F (stereo unspecified),9.47µM*!,0.6%,.,.,10µM*,?
Cc1cc(C(=O)OCC(=O)Nc2ccccc2F)c(C)n1C1CC1,50.1µM*,-38.8%,2.0%,.,-24.0%,0.6%
Cc1[nH]c(=O)n(C(C)(C)C)c(=O)c1Cl,.,.,8.2%,18.7%,.,.
O=c1c2ccccc2nc(-c2ccco2)n1-c1ccc(Br)cc1,8.2%,-10.8%,.,7.1%,-2.8%,19.3%
N[C@H](CCCP(=O)(O)O)C(=O)O,.,.,10.7%,16.5%,.,.
CN(C)P(=O)(NC(=O)c1cccn1C)N(C)C,21.2%,-7.7%,5.0%,-9.1%,-18.1%,31.5%
COc1ccc(C(C)=O)cc1Cc1c(O)[nH]c(=S)[nH]c1=O,8.91µM*,-17.9%,.,50.1µM*,?,-7.3%
CC(=O)Nc1ccc(NC(=O)Oc2ccccc2)cc1,?,-20.7%,-4.0%,11.7%,-13.2%,9.3%
CCOC(=O)c1sc(/N=C/c2c(O)n(-c3cccc(C)c3)c(=O)[nH]c2=O)c(C#N)c1C,-20.1%[59 µM],0.8%,-3.5%,?,50.1µM*,?
O=C(NCCCCc1ccccc1)c1ccccc1Br,.,.,.,.,-1.3%,52.6%
CCCCn1c(C)c(C(=O)OCC)c2c(CN3CCCC3)c(O)ccc21,39.8µM*,-34.9%,.,-6.3%,-30.6%,6.0%
